Measurements published in ChEMBL document CHEMBL3988442, “University of Dundee, Small-Polar-MMV Screening Library” (2021).
Screen size: about 69,000 compounds; about 1,000 (1.4%) showed an effect of 50% or more. What follows is part of a selection rich in strong results, with near analogues and random picks from the rest.

Test system: Leishmania donovani
Assay: Leishmania intramacrophage assay
Assay type: functional, organism-based
Design: scale not given: in the data most compounds retested in dose-response had high values

Cn1cc(C2CN(C(=O)Cc3coc(-c4ccccc4)n3)CCO2)cn1 (stereo not given)
Percent Effect (30.3 µM, […]): 1.481%

COc1ccccc1CCN(C)C(=O)NC(C)c1nncn1C (stereo not given)
Percent Effect (30 µM, 30.03 µM): 13.36%

COc1cc(CN2CCC(COCc3ccccc3)CC2)cc(OC)c1
Percent Effect (30.3 µM, […]): 11.79%

CCc1ccc(Cn2nccc2NC(=O)C2CCS(=O)(=O)C2)cc1 (stereo not given)
Percent Effect (30.3 µM, […]): 28.09%

COc1ccc(-c2nnc([C@H]3CCN(C4CCC4)C3)o2)cc1
Percent Effect (30.3 µM, […]): 5.132%

O=C(c1ccc(Cn2ccccc2=O)o1)N1CCSCC1
Percent Effect (30 µM): 34.1%

Cc1nc2c(c(NCC3Cc4ccccc4CN3C)n1)CCNCC2 (stereo not given)
Percent Effect (30.3 µM, […]): 11.22%

Cc1nc2c(c(NC3CCN(Cc4ccccc4)CC3)n1)CCNCC2
Percent Effect (30.3 µM, […]): 8.424%

Cc1nc2c(c(NCC(O)c3ccccc3Cl)n1)CCNCC2 (stereo not given)
Percent Effect (30.3 µM, […]): 52.68%

c1ccc(-c2nc3c(c(NCCn4cccc4)n2)CCNCC3)nc1
Percent Effect (30.3 µM, […]): 4.707%

Cc1nc2c(c(NCc3cc4ccccc4s3)n1)CCNCC2
Percent Effect (30.3 µM, […]): 99.76%

c1ccc(-c2nc3c(c(NCCn4ccnn4)n2)CCNCC3)nc1
Percent Effect (30.3 µM, […]): 12.83%

Cc1nc2c(c(NCc3nc4ccccc4s3)n1)CCNCC2
Percent Effect (30.3 µM, […]): 11.81%

Cc1nc2c(c(NCC(c3ccccc3C)N(C)C)n1)CCNC2 (stereo not given)
Percent Effect (30.3 µM, […]): 37.15%

Cc1nc2c(c(NCc3ccc(-c4ccccn4)s3)n1)CCNCC2
Percent Effect (30.3 µM, […]): 74.83%

COC[C@@]12CCC[C@@H]1CN(C(=O)CN(C)C)C2.O=C(O)C(F)(F)F
Percent Effect (30.3 µM, […]): 2.882%

CCc1cnc(CCNC(C)CC(=O)Nc2cccc(C)c2C)s1 (stereo not given)
Percent Effect (30.3 µM, […]): 0.8494%

COCC1CN(Cc2cccc(C#N)c2)Cc2nccn2C1 (stereo not given)
Percent Effect (30.3 µM, […]): 20.19%

CNC[C@H]1CC[C@H](c2cc(CN(C)S(=O)(=O)N(C)C)n(C)n2)CC1.Cl
Percent Effect (30.3 µM, […]): 29.88%

COCC1CC2(CCN(C(=O)c3ccc(C)nc3)CC2)CO1.O=C(O)C(F)(F)F (stereo not given)
Percent Effect (30.3 µM, […]): 25.55%

CN(C)[C@@H]1CCN(C(=O)NC2CCCC2)[C@H]1Cc1cnn(C)c1.O=C(O)C(F)(F)F
Percent Effect (30 µM, 30.03 µM): 11.61%

Cc1cc(N2CCC(c3nccn3Cc3cscn3)CC2)ccn1
Percent Effect (30.3 µM, […]): -14.56%

Cc1ccc(-c2nc(CNC(C)CCO)[nH]c2-c2ccccn2)cc1 (stereo not given)
Percent Effect (30.3 µM, […]): 67.9%

CN(C)S(=O)(=O)NCc1nc(-c2cccc(F)c2)c(-c2ccccn2)[nH]1
Percent Effect (30.3 µM, […]): 3.232%

Cc1ccc(-c2nc(CNS(=O)(=O)N(C)C)[nH]c2-c2ccccn2)cc1
Percent Effect (30.3 µM, […]): 30.48%

Cc1cnn(CC(C)NCc2nc(-c3ccccn3)no2)c1 (stereo not given)
Percent Effect (30.3 µM, […]): 2.286%

COCC(C)NCc1nc(-c2ccc(C)cc2)c(-c2ccccn2)[nH]1 (stereo not given)
Percent Effect (30.3 µM, […]): 71.58%

COCc1ccc(C(=O)N2CCOCC2c2ccc(C)o2)cc1 (stereo not given)
Percent Effect (30.3 µM, […]): 18.1%

O=C(O)C(F)(F)F.c1ccc(C[C@H]2CN(C3CCOCC3)CC[C@H]2OCC2CC2)cc1
Percent Effect (30.3 µM, […]): 14.89%

O=C(COc1coc(CN2CCCCCC2)cc1=O)c1ccccc1
Percent Effect (30 µM, 30.03 µM): 12.38%

Cc1cc(C)c2c(NCC3(O)CCCCC3)ncnc2n1
Percent Effect (30.3 µM, […]): -4.66%

CC(c1c(F)cccc1F)N1CCN(Cc2nccn2C)CC1 (stereo not given)
Percent Effect (30.3 µM, […]): 28.44%

O=C(N1CCCC1)N1CCc2ncnc(C3CCOC3)c2CC1 (stereo not given)
Percent Effect (30 µM, 30.03 µM): -0.6847%

CN(Cc1cc2cc(F)ccc2[nH]1)C(=O)C1CC(=O)N(C(C)(C)C)C1 (stereo not given)
Percent Effect (30.3 µM, […]): 55.15%

CCN1CC(C(=O)N(C)Cc2cc3cc(F)ccc3[nH]2)CC1=O (stereo not given)
Percent Effect (30.3 µM, […]): 16.63%

CN(Cc1cc2cc(F)ccc2[nH]1)C(=O)C1CC(=O)N(C2CC2)C1 (stereo not given)
Percent Effect (30.3 µM, […]): 14.52%

COC(=O)c1ccc(F)c(Cn2nc(C)cc2C)c1
Percent Effect (30.3 µM, […]): 38.02%

O=S(=O)(NC(CO)Cc1c[nH]c2ccccc12)c1cncc(F)c1 (stereo not given)
Percent Effect (30.3 µM, […]): 19.78%

Cc1ccc(C(=O)N2CCc3c(COCC4CC4)cncc3C2)o1
Percent Effect (30.3 µM, […]): -21.23%

COCc1nc(CNc2cccc(-c3csc(C)n3)c2)cs1
Percent Effect (30.3 µM, […]): -17.78%

COCc1nc(CNc2cccc(-c3ncon3)c2)cs1
Percent Effect (30.3 µM, […]): 70.63%

COCc1nc(CNc2cccc(-c3nc(C)c(C)o3)c2)cs1
Percent Effect (30.3 µM, […]): 3.012%

N#Cc1nccnc1NC1CCN(c2ccccc2Br)C1 (stereo not given)
Percent Effect (30.3 µM, […]): -7.134%

CS(=O)(=O)c1ccc(CNCC2CCN(CCO)CC2)cc1
Percent Effect (30 µM, 30.03 µM): 7.016%

Cc1ncccc1CNCC1CCN(CCO)CC1
Percent Effect (30 µM): 29.11%

N#Cc1ccc(CNCC2CCN(CCO)CC2)cc1
Percent Effect (30 µM, 30.03 µM): 18.87%

NC(=O)c1ccc(CNCC2CCN(CCO)CC2)cc1
Percent Effect (30.3 µM, […]): -0.3402%

OCCN1CCC(CNCc2cn(-c3ccccc3)nn2)CC1
Percent Effect (30.3 µM, […]): -6.29%

CCc1ccc(CNCC2CCN(CCO)CC2)cc1
Percent Effect (30.3 µM, […]): 73.93%

OCCN1CCC(CNCc2ccc(N3CCCCC3)cc2)CC1
Percent Effect (30.3 µM, […]): 79.78%
